Shown is part of a subset that was picked to be rich in hits.
STK33 inh: STK33 kinase inhibitors, primary screen, biochemical, luminescence, ADP-Glo, MBP substrate. AID 2322, 2010. 0.44% of 27,000 active. Serine/threonine-protein kinase 33 (Homo sapiens), Q9BYT3. inhibition, % at 12.5 µM; in the data active = inhibition above about 20%; inconclusive = no clear call, values can overlap the other calls
p53 PUMA act: mutant p53 pathway re-activators, primary screen, cell-based, SW480, luciferase, single point, HTS; activation, % at 9.98 µM; AID 624151, 2012; SW480 PUMA-promoter luciferase, p53 mutant reactivation; 1.5% of 28,000 active; in the data active = activation above about 52%; inconclusive = no clear call, values can overlap the other calls
ID4 binder: binders of human ID4 protein, primary screen, biochemical, small molecule microarray, single point. AID 624137, 2012. calls only. 1.2% of 31,000 active. DNA-binding protein inhibitor ID-4 (Homo sapiens), P47928. Flag-ID4 binding, fluorescence F/B; call rule not given here;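 also: a binder raises fluorescence above local background on the spot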
NOMO-1 viab: NOMO-1 AML cell viability reduction, primary screen, STK33 inhibitor project, CellTiter-Glo luminescence; NOMO-1 AML viability, 72 h; 7.5% of 37,000 active; AID 2330, 2010; inhibition, % (no concentration beside the values); in the data active = inhibition above about 80%; inconclusive = no clear call, values can overlap the other calls
Starred values were filed as active, the others as inactive; i = inactive; ? = inconclusive; . = no result given; + = active, no number.

SMILES	STK33 inh	p53 PUMA act	ID4 binder	NOMO-1 viab
C[C@H]1CN([C@@H](C)CO)C(=O)c2cccc(NC(=O)C3CC3)c2O[C@H]1CN(C)Cc1ccc(Cl)c(Cl)c1	.	4	.	-2
COc1ccc(NC(=O)N(C)C[C@@H]2Oc3ccc(NC(=O)C4CCCCC4)cc3C(=O)N([C@@H](C)CO)C[C@H]2C)cc1	.	.	.	-10
CCC(=O)Nc1ccc(OCc2nc3ccccc3s2)cc1	-1	3	i	-7
CCOC(=O)c1cc(NC(=O)CSc2nc3ccccc3[nH]2)ccc1Cl	-1	-2	i	100*
O=C1Nc2ccccc2/C1=C\c1c(Cl)[nH]c2ccccc12	29*	-66	i	97*
COc1ccc2cc1Oc1ccc(cc1)C[C@H]1c3cc(c(OC)cc3CCN1C)Oc1c(OC)c(OC)cc3c1[C@H](C2)N(C)CC3	-2	.	.	121*
COc1cc([C@@H]2c3cc4c(cc3[C@@H](OC3OC5COC(C)OC5C(O)C3O)[C@H]3COC(=O)[C@H]23)OCO4)cc(OC)c1O (stereo partly specified)	1	.	.	141*
COc1cccc(N(CC(=O)Nc2ccc(C(F)(F)F)cc2)S(C)(=O)=O)c1	-3	7	i	25
COC(=O)C(CC#Cc1ccc2c(c1)[C@]1(C(=O)N2)[C@H](C(=O)O)[C@H]2C(=O)O[C@H](c3ccccc3)[C@H](c3ccccc3)N2[C@@H]1c1ccc(O)cc1)C(=O)OC	1	.	i	.
O=C1N=c2ccccc2=N/C1=N\C(=S)Nc1ccccc1	.	.	.	122*
COC(=O)C(Cc1c[nH]c2ccccc12)NS(=O)(=O)c1ccc(CNC(=O)c2ccccc2)s1 (stereo unspecified)	.	.	.	115*
O=S(=O)(c1ccc(Cl)cc1)n1cnc2ccccc21	.	.	.	12
C[C@H](CO)N1C[C@H](C)[C@@H](CN(C)CC2CC2)Oc2c(NC(=O)Nc3ccc(C(F)(F)F)cc3)cccc2C1=O	.	9	i	99*
COc1cc(OC)c2c(=O)c(O)c(-c3ccc(OC)c(OC)c3)oc2c1	1	.	.	102*
O=[N+]([O-])c1ccccc1OCCCCSc1ncccn1	7	23	i	45
O=C(Cn1cc(C(=O)c2ccccc2F)c2ccccc21)Nc1ccccc1	3	-3	i	89*
O=C(Cn1cnc2scc(-c3ccc(F)cc3)c2c1=O)Nc1ccc(F)cc1	0	-15	i	24
C[C@@H]1CN([C@@H](C)CO)C(=O)c2cccc(NC(=O)C3CCOCC3)c2O[C@@H]1CN(C)C(=O)Nc1ccc(C(F)(F)F)cc1	.	5	i	11
COc1ccc(S(=O)(=O)Nc2ccc3c(c2)C(=O)N([C@@H](C)CO)C[C@@H](C)[C@H](CN(C)Cc2ccc(Oc4ccccc4)cc2)O3)cc1	2	.	.	108*
O=C(C[C@H]1C=C[C@H](NC(=O)C2CCC2)[C@@H](CO)O1)NC1CCCCC1	.	.	i	.
COc1cccc(NC(=O)CSc2nnc(-c3cccc(C)c3)n2-c2ccccc2)c1	5	-1	i	-7
O=C(C[C@@H]1CC[C@H](NC(=O)NC2CCCCC2)[C@@H](CO)O1)NCc1ccccc1	.	.	i	.
COc1cc(C(c2ccc(C)o2)c2ccc(C)o2)c(O)c([N+](=O)[O-])c1	-3	-8	i	25
C[C@@H]1CN([C@H](C)CO)C(=O)Cc2cc(NC(=O)Nc3ccccc3)ccc2O[C@@H]1CN(C)CC1CCCCC1	0	.	.	104*
COc1ccc([Si](C)(C)[C@@H]2[C@@H](CCO)O[C@]3(C(=O)N(Cc4ccc(NC(C)=O)cc4)c4ccccc43)[C@H]2C)cc1	15	.	i	.
COc1ccccc1OCC(=O)Nc1cccc(-c2nnc(-c3ccco3)o2)c1	16	62*	i	-8
COc1ccc(S(=O)(=O)Nc2ccc3c(c2)C(=O)N([C@H](C)CO)C[C@H](C)[C@@H](CN(C)Cc2ccc(Oc4ccccc4)cc2)O3)cc1	.	.	.	66
CCN(CC)CCCCC1CCN(CC(=O)N2c3ccccc3C(=O)Nc3cccnc32)CC1	.	3	+	.
C[C@H]1CN([C@@H](C)CO)C(=O)c2cccc(NC(=O)Nc3ccc4c(c3)OCO4)c2O[C@H]1CN(C)Cc1ccc(C(=O)Nc2ccccc2N)cc1	.	.	.	140*
